About 83,000 compounds went through this panel and 20% of them were active in at least one assay; those are over-represented in the sample as a whole.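 Treatment: one concentration, 48 hours, 96-well format. Scoring: percent growth, with anything below 10 considered active.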 Values without a mark were called inactive. Calls of active or inactive are those of the source.
Experiments:
Assay in all cases: NCI-60 one-dose screen, 48 h (100 = growth as untreated, 0 = no growth, -100 = all killed)
Conditions in all cases: 10 µM unless noted
[1] = tested on: HCT-15 colon
[2] = tested on: HT29 colon
[3] = tested on: SNB-75 CNS
[4] = tested on: U251 CNS
[5] = tested on: PC-3 prostate
[6] = tested on: SK-MEL-5 melanoma
[7] = tested on: UACC-62 melanoma
[8] = tested on: LOX IMVI melanoma
[9] = tested on: SK-MEL-28 melanoma
[10] = tested on: SNB-19 CNS

Structure (SMILES): COc1ccc(Cc2nc(C#N)c(N3CCN(c4ccc(F)cc4)CC3)o2)cc1
- growth [1]: 76%
- growth [2]: 79.8%
- growth [3]: 65.2%
- growth [4]: 103%
- growth [5]: 85.9%
- growth [6]: 100%
- growth [7]: 76.1%
- growth [8]: 96.1%
- growth [9]: 97.9%

Structure (SMILES): Nc1ccccc1NC(=O)c1ccc(CSc2nc(N3CCOCC3)c3cccn3n2)cc1
- growth [1]: 20.1%
- growth [2]: 0.895% (active)
- growth [3]: 20.3%
- growth [4]: 2.15% (active)
- growth [5]: 23.1%
- growth [6]: -41.1% (active)
- growth [7]: -31.9% (active)
- growth [8]: -38.6% (active)
- growth [9]: 16.3%

Structure (SMILES): O=C(C[n+]1cccc2cc(Cl)ccc21)c1ccc2c(c1)CCCC2
- growth [1]: 95.5%
- growth [2]: 5.56% (active)
- growth [3]: 19.8%
- growth [4]: -28.9% (active)
- growth [5]: 16.1%
- growth [6]: -29% (active)
- growth [7]: 17.3%
- growth [8]: 11.9%
- growth [9]: 19.8%

Structure (SMILES): CC(=O)c1c(OCC#N)ccc2c(C)cc(=O)oc12
- growth [1]: 102%
- growth [2]: 117%
- growth [3]: 103%
- growth [4]: 94.9%
- growth [5]: 87.2%
- growth [6]: 104%
- growth [7]: 96.5%
- growth [8]: 100%

Structure (SMILES): COc1ccc2[nH]c3nc4cnccc4cc3c2c1
- growth [1]: 97.9%
- growth [2]: 99.7%
- growth [3]: 97.5%
- growth [4]: 98.9%
- growth [5]: 104%
- growth [6]: 108%
- growth [7]: 117%
- growth [8]: 105%
- growth [9]: 114%

Structure (SMILES): O=C(NCc1ccccc1)c1ccc2c(c1)NC(=O)[C@@H]1CCCN21
- growth [1]: 99.6%
- growth [2]: 103%
- growth [3]: 86.6%
- growth [4]: 102%
- growth [5]: 103%
- growth [6]: 101%
- growth [7]: 93.7%
- growth [9]: 103%

Structure (SMILES): COc1cc2c(Nc3ccc(NC(=O)Nc4ccc(Cl)c(C(F)(F)F)c4)c(Cl)c3)ncnc2cc1OCCCN1CCN(C)CC1
- growth [1]: 86.7%
- growth [2]: 1.14% (active)
- growth [3]: 31.3%
- growth [4]: -89.5% (active)
- growth [5]: -25.3% (active)
- growth [6]: -44.6% (active)
- growth [7]: 0.23% (active)
- growth [8]: -88.3% (active)
- growth [9]: 36.1%

Structure (SMILES): OCCNc1nc(NCCO)nc(Nc2ccc(C3=NN(c4cc(Cl)cc(Cl)c4)C(c4ccc(C(F)(F)F)cc4)C3)cc2)n1 (configuration not stated)
- growth [1]: 17.5%
- growth [2]: 10.5%
- growth [3]: -1.68% (active)
- growth [4]: 19.3%
- growth [5]: 19.2%
- growth [6]: 52.7%
- growth [7]: 47.1%
- growth [8]: -48.5% (active)
- growth [9]: 44.8%

Structure (SMILES): Cc1cccc(C)c1NCc1nnc(-c2ccc(O)cc2)o1
- growth [1]: 97.7%
- growth [2]: 106%
- growth [3]: 77.8%
- growth [4]: 105%
- growth [5]: 95.1%
- growth [6]: 101%
- growth [7]: 100%
- growth [8]: 96.8%
- growth [9]: 102%

Structure (SMILES): COc1ccc(Cl)c([N+](=O)[O-])c1
- growth [1]: 103%
- growth [2]: 107%
- growth [3]: 98.2%
- growth [4]: 106%
- growth [5]: 105%
- growth [6]: 99.2%
- growth [7]: 97%
- growth [8]: 97.2%
- growth [9]: 106%

Structure (SMILES): c1cc(CNC23CC4CC(CC(C4)C2)C3)cc(C[N+](Cc2cccc(CNC34CC5CC(CC(C5)C3)C4)c2)(Cc2cccc(CNC34CC5CC(CC(C5)C3)C4)c2)Cc2cccc(CNC34CC5CC(CC(C5)C3)C4)c2)c1 (configuration not stated)
- growth [2]: -5.66% [42 µM] (active)
- growth [3]: 36.9% [42 µM]
- growth [10]: 31.2% [42 µM]
- growth [4]: 11.6% [42 µM]
- growth [5]: 43% [42 µM]
- growth [6]: 23.1% [42 µM]
- growth [7]: 30.3% [42 µM]
- growth [8]: -4.47% [42 µM] (active)

Structure (SMILES): CCOC(=O)NCCc1nc2c([nH]1)c(=O)n(C)c(=O)n2C
- growth [1]: 97.6%
- growth [2]: 98.5%
- growth [3]: 91%
- growth [4]: 108%
- growth [5]: 91%
- growth [6]: 102%
- growth [7]: 100%
- growth [8]: 94.9%
- growth [9]: 102%

Structure (SMILES): c1ccc(-c2cn3ccnc3c(-c3ccc4c(c3)ncn4C3CCCCC3)n2)cc1
- growth [1]: 80.9%
- growth [2]: 90.8%
- growth [3]: 94.4%
- growth [4]: 95.6%
- growth [5]: 86.5%
- growth [6]: 94.3%
- growth [7]: 98%
- growth [8]: 95.1%
- growth [9]: 111%

Structure (SMILES): COC(=O)/C=C1\SC(=Nc2cccc(Cl)c2)N(CCc2c[nH]c3ccccc23)C1=O
- growth [1]: 29%
- growth [2]: 8.6% (active)
- growth [3]: 84.5%
- growth [4]: 41.1%
- growth [5]: 31.8%
- growth [6]: 63.3%
- growth [7]: 18.3%
- growth [8]: 5.31% (active)

Structure (SMILES): Fc1ccc(N/N=C/c2ccc(-n3cccn3)cc2)cc1
- growth [1]: 83%
- growth [2]: 93.5%
- growth [3]: 99.4%
- growth [4]: 103%
- growth [5]: 85.8%
- growth [6]: 107%
- growth [7]: 74.9%
- growth [8]: 83.8%
- growth [9]: 112%

Structure (SMILES): COc1cc([C@H](C)c2ccc3ccccc3c2)cc(OC)c1OC
- growth [2]: 8.72% (active)
- growth [3]: 0.258% (active)
- growth [10]: 32.7%
- growth [4]: 19.6%
- growth [5]: 30.5%
- growth [6]: 18.1%
- growth [7]: 32.5%
- growth [8]: 48.6%

Structure (SMILES): COc1ccccc1C(=O)/C=C/c1cc2cccc(OC)c2[nH]c1=O
- growth [1]: -12.5% (active)
- growth [2]: -39.1% (active)
- growth [3]: 34.3%
- growth [4]: -55.7% (active)
- growth [5]: 31.1%
- growth [6]: -39.2% (active)
- growth [7]: -29.1% (active)
- growth [8]: -63.5% (active)
- growth [9]: 2.94% (active)

Structure (SMILES): C#CC[C@@H]1C[C@]2(C)[C@H]3CC[C@@H]4[C@H]5[C@H](C(=C)C)CC[C@]5(C(=O)O)CC[C@@]4(C)[C@]3(C)CC[C@H]2C(C)(C)[C@H]1O
- growth [1]: 32%
- growth [2]: 35.9%
- growth [3]: -8.42% (active)
- growth [4]: 26.3%
- growth [5]: 4.77% (active)
- growth [6]: 74.5%
- growth [7]: 72.2%
- growth [8]: 44.3%
- growth [9]: 92%

Structure (SMILES): COc1ccc2c(c1)/C(=C1\S/C(=N/c3nnc(C)s3)NC1=O)C(=O)N2Cc1ccc(Cl)cc1
- growth [1]: 28%
- growth [2]: 54.7%
- growth [3]: 71%
- growth [4]: 26%
- growth [5]: 36.6%
- growth [6]: 30.9%
- growth [7]: 32.8%
- growth [8]: 39.4%
- growth [9]: 49.2%

Structure (SMILES): COc1ccc2oc(=O)cc(-c3nc4ccc(N)cc4[nH]3)c2c1
- growth [1]: 97.7%
- growth [2]: 97.3%
- growth [3]: 53.6%
- growth [4]: 86.2%
- growth [5]: 81.1%
- growth [6]: 81.5%
- growth [7]: 91.5%
- growth [8]: 78.6%
- growth [9]: 111%

Structure (SMILES): O=c1c2ccccc2n(CC(O)CN2CCCC2)c2c(Br)cccc12 (configuration not stated)
- growth [1]: 103%
- growth [2]: 103%
- growth [3]: 79%
- growth [4]: 98.8%
- growth [5]: 95.9%
- growth [6]: 96.8%
- growth [7]: 119%
- growth [8]: 96.6%
- growth [9]: 96.9%

Structure (SMILES): CN1CC=C(c2cc(NC(=O)Nc3ccc(Oc4ccnc(NC(=O)C5CC5)c4)c(F)c3)cc(C(F)(F)F)c2)CC1
- growth [1]: 5.35% (active)
- growth [2]: -13.6% (active)
- growth [3]: -76.4% (active)
- growth [4]: -1.77% (active)
- growth [5]: 3.71% (active)
- growth [6]: -43.9% (active)
- growth [7]: -22.1% (active)
- growth [8]: -46.5% (active)
- growth [9]: -1.25% (active)

Structure (SMILES): COCCc1n(Cc2ccc3ccccc3c2)c2ccccc2[n+]1Cc1ccc2ccccc2c1
- growth [1]: 7.25% (active)
- growth [2]: -61.3% (active)
- growth [3]: -39.7% (active)
- growth [4]: -89.8% (active)
- growth [5]: -14.5% (active)
- growth [6]: -97.5% (active)
- growth [7]: -89.3% (active)
- growth [8]: -92.5% (active)
- growth [9]: -46.4% (active)

Structure (SMILES): O=C(/C(=C/c1ccc([N+](=O)[O-])cc1)SCc1ccccc1)c1ccc(Cl)cc1
- growth [1]: 34.3%
- growth [2]: 52%
- growth [3]: 85%
- growth [4]: 61.6%
- growth [5]: 60.9%
- growth [6]: 73%
- growth [7]: 9.57% (active)
- growth [8]: 32.6%
- growth [9]: 94.6%

Structure (SMILES): C=C(C)[C@@H]1CC[C@]2(C(=O)n3ccnc3)CC[C@]3(C)[C@H](CC[C@@H]4[C@@]5(C)CCCNC(C)(C)[C@@H]5CC[C@]43C)[C@@H]12
- growth [1]: 3.01% (active)
- growth [2]: 1.76% (active)
- growth [3]: 81.1%
- growth [4]: -45.5% (active)
- growth [5]: 12.9%
- growth [6]: -97.9% (active)
- growth [7]: 31.9%
- growth [8]: -92% (active)
- growth [9]: -51.5% (active)

Structure (SMILES): CC(=O)O[C@@H]1C[C@]2(C)[C@H]3[C@H](O)C[C@@H]4C5=CC(C)(C)CC[C@]5(C)CC[C@@]4(C)[C@]3(C)CC[C@H]2C(C)(C)[C@H]1O
- growth [1]: 100%
- growth [2]: 97.8%
- growth [3]: 91.6%
- growth [4]: 97.6%
- growth [5]: 84.9%
- growth [6]: 114%
- growth [7]: 97.4%
- growth [8]: 98.7%
- growth [9]: 106%

Structure (SMILES): Nc1cc(N)c(S(=O)(=O)O)cc1N=Nc1cc([N+](=O)[O-])ccc1O
- growth [1]: 104%
- growth [2]: 102%
- growth [3]: 88.7%
- growth [4]: 100%
- growth [5]: 87.1%
- growth [6]: 105%
- growth [7]: 92.1%
- growth [8]: 93.4%
- growth [9]: 102%

Structure (SMILES): Cc1cccc(NC(=O)c2sc3nc4c(cc3c2N)CN(Cc2ccccc2)CC4)c1C
- growth [1]: 29.6%
- growth [2]: 9.33% (active)
- growth [3]: 13.5%
- growth [4]: 25.4%
- growth [5]: 32.2%
- growth [6]: 39.7%
- growth [7]: 42.8%
- growth [8]: 44%
- growth [9]: 68.2%

Reference: PubChem BioAssay (NCI)
